Among the test systems are HCT-15 colon; HT29 colon; SNB-75 CNS; SNB-19 CNS; U251 CNS; PC-3 prostate; SK-MEL-5 melanoma; UACC-62 melanoma; LOX IMVI melanoma; SK-MEL-28 melanoma; SK-MEL-2 melanoma; EKVX NSCLC; SN12C renal; UO-31 renal; TK-10 renal; ACHN renal; CAKI-1 renal; A498 renal; MOLT-4 leukemia; CCRF-CEM leukemia.
Common to all, as to test: NCI-60 one-dose screen, 48 h (100 = growth as untreated, 0 = no growth, -100 = all killed)
Holding throughout (conditions): 10 µM unless noted

Compounds without any hit were thinned out: in the full panel of roughly 83,000, 20% have a hit.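 Assay: single dose, 48 h. Readout: percent growth (0 = no net growth; negative = cell death). Active: <10.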 Values without a mark were called inactive. Activity calls are given as the source filed them.

For `CC12CC(C#N)CCC1O2` (stereo not drawn), the growth with HCT-15 colon was 118%; in the assay on HT29 colon, 109%; with SNB-75 CNS, 100%; in the assay with SNB-19 CNS it was 111%; in the assay on U251 CNS, 103%; with PC-3 prostate, 101%. The growth in the assay on SK-MEL-5 melanoma is 111%; in the assay with UACC-62 melanoma, 109%; with LOX IMVI melanoma it was 108%; in the assay with SK-MEL-28 melanoma, 109%; in the assay with SK-MEL-2 melanoma, 116%; with EKVX NSCLC, 120%. The growth in the assay on SN12C renal was 105%; in the assay on UO-31 renal it was 96%; with TK-10 renal, 119%; in the assay on ACHN renal it was 101%; in the assay with CAKI-1 renal it was 111%; in the assay on A498 renal, 121%. Also, in the assay with MOLT-4 leukemia, the growth was 96.2%.

Take `O=C1Nc2ccccc2/C1=N/N=C/c1ccc(OC2OC(CO)C(O)C(O)C2O)cc1` (stereo not drawn): the growth with HCT-15 colon was 105%; in the assay with HT29 colon, 103%; in the assay on SNB-75 CNS, 96.8%; in the assay on SNB-19 CNS, 100%; in the assay with U251 CNS it was 106%; in the assay on PC-3 prostate, 105%. In addition, the growth in the assay with SK-MEL-5 melanoma is 103%; with UACC-62 melanoma, 101%; with LOX IMVI melanoma it was 101%; in the assay with SK-MEL-28 melanoma, 108%; in the assay with SK-MEL-2 melanoma, 107%; in the assay with EKVX NSCLC, 100%. Besides, the growth in the assay with SN12C renal is 101%; in the assay on UO-31 renal it was 78.6%; with TK-10 renal, 110%; in the assay with ACHN renal it was 103%; with CAKI-1 renal, 95.1%; in the assay on CCRF-CEM leukemia it was 107%. Moreover, the growth with MOLT-4 leukemia is 112%.

On to `CN=C1C=CC(=C(c2ccc(N(C)C)cc2)c2ccc(N(C)C)cc2)C=C1`, for which the growth is 7.06% (active) in the assay with HCT-15 colon; -37.2% (active) in the assay on HT29 colon; -26.7% (active) in the assay with SNB-75 CNS; 3.16% (active) in the assay on SNB-19 CNS; -57.5% (active) in the assay with U251 CNS; 2.74% (active) in the assay with PC-3 prostate. Further, the growth is -98.5% (active) with SK-MEL-5 melanoma; -50.2% (active) in the assay on UACC-62 melanoma; -59.3% (active) with LOX IMVI melanoma; -44.9% (active) with SK-MEL-28 melanoma; -52.4% (active) in the assay with SK-MEL-2 melanoma; 3.72% (active) in the assay on EKVX NSCLC. Also, the growth is -32.1% (active) with SN12C renal; -14.2% (active) with UO-31 renal; -53% (active) in the assay on TK-10 renal; -53.4% (active) with ACHN renal; 9.65% (active) in the assay with CAKI-1 renal; -27.4% (active) in the assay with A498 renal. Further, the growth in the assay with MOLT-4 leukemia is 3.36% (active).

For `O=C(/C=C/C12c3ccccc3C(c3ccccc31)C1C(=O)NC(=O)C12)c1ccccc1` (stereo not drawn), the growth with HCT-15 colon was 20%; in the assay with HT29 colon, 18.3%; with SNB-75 CNS it was -2.11% (active); with SNB-19 CNS it was 32.9%; in the assay with U251 CNS it was 25.6%; in the assay on PC-3 prostate, 29.9%. For the same compound, the growth in the assay with SK-MEL-5 melanoma was 28.8%; with UACC-62 melanoma it was 36.3%; in the assay on LOX IMVI melanoma, 2.81% (active); with SK-MEL-28 melanoma, 44.7%; in the assay with SK-MEL-2 melanoma it was 30.9%; with EKVX NSCLC it was 21%. The growth in the assay on SN12C renal was 18.8%; in the assay on UO-31 renal it was 39.7%; in the assay on TK-10 renal it was 44.3%; in the assay with ACHN renal, 32.7%; in the assay on CAKI-1 renal, 45.2%; with CCRF-CEM leukemia, 12.6%. Besides, the growth in the assay on MOLT-4 leukemia was 16.6%.

As to `CCn1c(Sc2nnc(NC(C)=O)s2)nc2c1c(=O)n(C)c(=O)n2C`, the growth in the assay with HCT-15 colon was 97.5%; in the assay on HT29 colon, 104%; with SNB-75 CNS it was 90%; with SNB-19 CNS, 96.8%; in the assay with U251 CNS, 106%; in the assay with PC-3 prostate, 91.9%. For the same compound, the growth with SK-MEL-5 melanoma was 98.6%; in the assay on UACC-62 melanoma, 93.3%; in the assay on LOX IMVI melanoma, 90%; with SK-MEL-28 melanoma, 101%; in the assay on SK-MEL-2 melanoma, 103%; in the assay on EKVX NSCLC it was 88.3%. The growth with SN12C renal is 94%; in the assay on UO-31 renal, 83.5%; with TK-10 renal it was 103%; in the assay with ACHN renal it was 95.5%; in the assay with CAKI-1 renal, 93.7%; in the assay on CCRF-CEM leukemia, 112%. Moreover, the growth in the assay with MOLT-4 leukemia was 113%.

For the compound `COC(=O)[C@]12CC[C@@H](C)[C@H](C)[C@@H]1C1=CC[C@@H]3[C@@]4(C)C(C=O)=C[C@@](C)(CO)C4=CC[C@@]3(C)[C@]1(C)CC2`, the growth in the assay on HCT-15 colon is 9.41% (active); in the assay with HT29 colon, 14.5%; with SNB-75 CNS, 62.6%; in the assay with SNB-19 CNS, 39.4%; in the assay on U251 CNS it was 23.4%; with PC-3 prostate, 16.2%. Also, the growth in the assay on SK-MEL-5 melanoma is 35.2%; in the assay with UACC-62 melanoma, 42.9%; in the assay with LOX IMVI melanoma, 26.1%; with SK-MEL-28 melanoma, 26.9%; in the assay with SK-MEL-2 melanoma, 52.4%; in the assay with EKVX NSCLC it was 34.4%. In addition, the growth in the assay with SN12C renal was 37.6%; in the assay on UO-31 renal, 27.8%; with TK-10 renal, 54.4%; in the assay on ACHN renal it was 17.1%; with CAKI-1 renal, 42.8%; in the assay with CCRF-CEM leukemia, 18.7%. In addition, the growth with MOLT-4 leukemia was 8.61% (active).

As for `C[C@@H]1CC[C@@H]2[C@@H]1[C@H](OC(=O)/C=C/c1ccccc1)[C@]1(CCCOCCOCCOCCOC(=O)CCCC[C@@H]3SC[C@@H]4NC(=O)N[C@@H]43)C[C@@H](OC(=O)CO)[C@@]2(C)O1`, the growth was 106% in the assay on HCT-15 colon; 98.1% with HT29 colon; 88.8% in the assay on SNB-75 CNS; 106% in the assay on SNB-19 CNS; 105% with U251 CNS; 97.7% with PC-3 prostate. Also, the growth with SK-MEL-5 melanoma was 105%; with UACC-62 melanoma, 102%; with LOX IMVI melanoma it was 106%; in the assay on SK-MEL-28 melanoma, 108%; with SK-MEL-2 melanoma it was 108%; in the assay with EKVX NSCLC, 101%. Besides, the growth was 106% with SN12C renal; 83.1% in the assay with UO-31 renal; 99% in the assay with TK-10 renal; 102% with ACHN renal; 91.5% in the assay with CAKI-1 renal; 97.1% with A498 renal. For the same compound, the growth in the assay with MOLT-4 leukemia is 97.9%.

For the origin of these results see PubChem BioAssay (NCI).
